Among the data in PubChem BioAssay (EPA / NIEHS) are outcome and AC50 values, retold here.

Calls of active or inactive are those of the source. Rule for the calls: active = hit-call score of the fitted dose curve at least 0.9, where 1 is the maximum; inactive = score below 0.9.

Read-out in assay [1]: C-C motif chemokine 2 (Homo sapiens) (UniProt P13500)
Description: BSK_KF3CT_MCP1: BioMAP Diversity Plus: KF3CT Assay for Monocyte Chemoattractant Protein 1 (MCP1/CCL2) Biomarker Activity (AID 2283073). The following applies: primary human keratinocytes with fibroblasts; actives raise or lower the signal. In short, it runs like this: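 ELISA readout of MCP-1 after 24 h chemical dosing of a human skin primary co-culture of keratinocytes and foreskin fibroblasts. Activity was fitted in both directions against DMSO.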

Read-out in assay [2]: Matrix Metallopeptidase 9 (MMP9), MMP9 (gene 4318)
Put plainly: BSK_KF3CT_MMP9: BioMAP Diversity Plus: KF3CT Assay for Matrix Metallopeptidase 9 (MMP9) Biomarker Activity (AID 2283074).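 Note: MMP9 protein level quantified by ELISA in the co-culture.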 To be noted: primary human keratinocytes with fibroblasts; actives raise or lower the signal. In short, it runs like this:
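Human keratinocyte and foreskin fibroblast co-culture exposed to chemicals for 24 h; MMP9 biomarker measured by ELISA, bidirectional fitting relative to DMSO; cytotoxicity tracked by SRB total protein staining in parallel cultures.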

Read-out in assay [3]: urokinase plasminogen activator (uPA), PLAU (gene 5328)
Description: BSK_KF3CT_uPA: BioMAP Diversity Plus: KF3CT Assay for urokinase plasminogen activator (uPA) Biomarker Activity (AID 2283075). The following applies: primary human keratinocytes with fibroblasts; actives raise or lower the signal. In short, it runs like this: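 Primary human keratinocyte/foreskin fibroblast co-culture exposed to chemical; uPA measured by ELISA at 24 h. Bidirectional fit versus DMSO, with parallel SRB total-protein staining for cytotoxicity.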

Read-out in assay [4]: CD40, CD40 (gene 958)
Description: BSK_LPS_CD40: BioMAP Diversity Plus: LPS Assay for CD40 Biomarker Activity (AID 2283076). To be noted: primary human HUVEC with PBMC; actives raise or lower the signal. In short, it runs like this:
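Cells were dosed, incubated 24 h, then assayed for CD40 by ELISA. Gain or loss of signal was analysed relative to DMSO controls. The culture paired human umbilical vein endothelium with peripheral blood mononuclear cells.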

Read-out in assay [5]: E-selectin (Homo sapiens) (UniProt P16581)
Put plainly: BSK_LPS_Eselectin: BioMAP Diversity Plus: LPS Assay for Eselectin Biomarker Activity (AID 2283077). To be noted: primary human HUVEC with PBMC; actives raise or lower the signal. In short, it runs like this:
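Primary human vascular co-culture (endothelium plus PBMC) was dosed with chemical, then E-selectin quantified by ELISA at 24 h. Endpoint values derive from bidirectional curve fitting relative to DMSO.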

Read-out in assay [6]: Interleukin-8 (IL8), CXCL8 (gene 3576)
Put plainly: BSK_LPS_IL8: BioMAP Diversity Plus: LPS Assay for Interleukin-8 (IL8) Biomarker Activity (AID 2283078). To be noted: primary human HUVEC with PBMC; actives raise or lower the signal. In short, it runs like this: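 Readout is IL-8 by ELISA, taken 24 h after compounds were added to LPS-stimulated endothelial/PBMC co-cultures. Both increases and decreases relative to DMSO control were scored through bidirectional fitting.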

Assay [7] is described as follows: BSK_LPS_SRB: Viability Assessment in the BioMAP Diversity Plus: LPS Assay (AID 2283079).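 Note: total protein by sulforhodamine B absorbance as a cytotoxicity measure; measured one day after compound addition.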 To be noted: primary human HUVEC with PBMC. In short, it runs like this: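 Readout is SRB absorbance at 560 nm (0.1% stain, TCA-fixed parallel cultures) as a total-protein cytotoxicity measure. Cells: primary human umbilical vein endothelium plus peripheral blood mononuclear cells, 24 h after chemical exposure; DMSO served as baseline.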

Read-out in assay [8]: Interleukin-1 alpha (IL1a), IL1A (gene 3552)
Put plainly: BSK_LPS_IL1a: BioMAP Diversity Plus: LPS Assay for Interleukin-1 alpha (IL1a) Biomarker Activity (AID 2283080). To be noted: primary human HUVEC with PBMC; actives raise or lower the signal. In short, it runs like this: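 ELISA read-out of IL-1 alpha from a human primary vascular co-culture (endothelium plus PBMC) under LPS, sampled 24 hours post-dosing. Activity was fitted in both directions relative to DMSO controls.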

Read-out in assay [9]: Monocyte Chemoattractant Protein-1 (MCP1), CCL2 (gene 6347)
Description: BSK_LPS_MCP1: BioMAP Diversity Plus: LPS Assay for Monocyte Chemoattractant Protein-1 (MCP1) Biomarker Activity (AID 2283081).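 For AC50: secreted MCP-1 protein quantified by ELISA in culture supernatant.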 The following applies: primary human HUVEC with PBMC; actives raise or lower the signal. In outline: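 Human endothelial–PBMC co-cultures were dosed with chemical, then LPS-driven MCP-1 levels were quantified by ELISA at 24 h. Activity in either direction was fitted versus DMSO negative control.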

Assay [10] in a line: BSK_LPS_PGE2: BioMAP Diversity Plus: LPS Assay for Prostaglandin E2 (PGE2) Biomarker Activity (AID 2283082). The following applies: primary human HUVEC with PBMC; actives raise or lower the signal. In short, it runs like this: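 HUVEC plus PBMC co-culture stimulated with LPS; secreted PGE2 quantified by ELISA 24 h after chemical dosing. Activity fitted bidirectionally against DMSO as negative control and baseline; parallel SRB total-protein staining served as cytotoxicity check.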

Read-out in assay [11]: Macrophage colony-stimulating factor (MCSF), CSF1 (gene 1435)
Put plainly: BSK_LPS_MCSF: BioMAP Diversity Plus: LPS Assay for Macrophage colony-stimulating factor (MCSF) Biomarker Activity (AID 2283083). To be noted: primary human HUVEC with PBMC; actives raise or lower the signal. In outline: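 ELISA readout of M-CSF after 24 h compound exposure in a human endothelial/PBMC co-culture. Activity, in either direction, is fitted relative to DMSO vehicle.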

Read-out in assay [12]: Tissue Factor, F3 (gene 2152)
Put plainly: BSK_LPS_TissueFactor: BioMAP Diversity Plus: LPS Assay for Tissue Factor Biomarker Activity (AID 2283084). The following applies: primary human HUVEC with PBMC; actives raise or lower the signal. In outline: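 ELISA signal for cell-surface Tissue Factor (CD142) was read 24 h after compound dosing of an LPS-stimulated human endothelial–PBMC primary co-culture. Gain or loss of signal was scored relative to DMSO.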

Read-out in assay [13]: Vascular cell adhesion molecule 1 (VCAM1), VCAM1 (gene 7412)
Description: BSK_LPS_VCAM1: BioMAP Diversity Plus: LPS Assay for Vascular cell adhesion molecule 1 (VCAM1) Biomarker Activity (AID 2283086). The following applies: primary human HUVEC with PBMC; actives raise or lower the signal. In outline: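 Human umbilical vein endothelial cells co-cultured with peripheral blood mononuclear cells under LPS stimulation were exposed to test chemical for 24 h. VCAM-1 levels were then measured by ELISA, with bidirectional curve fitting relative to DMSO as negative control and baseline.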

Read-out in the next assay: CD38, CD38 (gene 952)
Put plainly: BSK_SAg_CD38: BioMAP Diversity Plus: SAg Assay for CD38 Biomarker Activity (AID 2283087). To be noted: primary human HUVEC with PBMC; actives raise or lower the signal. In short, it runs like this:
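Fluorescence ELISA of cell-surface CD38 served as the read-out, with either increase or decrease fitted against DMSO controls. Cells were a human umbilical vein endothelium plus PBMC co-culture under SEB/TSST-1 stimulation, measured 24 h after dosing.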

Read-out in assay [14]: CD40, CD40 (gene 958)
Description: BSK_SAg_CD40: BioMAP Diversity Plus: SAg Assay for CD40 Biomarker Activity (AID 2283088). To be noted: primary human HUVEC with PBMC; actives raise or lower the signal. In short, it runs like this: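 Compounds were dosed onto a human primary endothelial–PBMC co-culture, and after 24 h CD40 was quantified by ELISA using a fluorescence signal. Activity in either direction was fitted relative to DMSO.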

Read-out in a further assay: CD69, CD69 (gene 969)
Description: BSK_SAg_CD69: BioMAP Diversity Plus: SAg Assay for CD69 Biomarker Activity (AID 2283089).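 Note: cell surface CD69 protein quantified by ELISA with fluorescence detection.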 To be noted: primary human HUVEC with PBMC; actives raise or lower the signal. In outline: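 HUVEC co-cultured with PBMC were dosed with chemical, and CD69 was measured by ELISA with fluorescence read-out 24 h later. Bidirectional curve fitting used DMSO as negative control and activity baseline.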

Read-out in assay [15]: Monocyte Chemoattractant Protein-1 (MCP1), CCL2 (gene 6347)
Description: BSK_SAg_MCP1: BioMAP Diversity Plus: SAg Assay for Monocyte Chemoattractant Protein-1 (MCP1) Biomarker Activity (AID 2283090). The following applies: primary human HUVEC with PBMC; actives raise or lower the signal. In outline: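 MCP-1 levels in the endothelial–PBMC SAg co-culture were quantified by ELISA at 24 h post-dosing; both increases and decreases versus DMSO scored. Cytotoxicity monitored by SRB total protein in parallel cultures.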

Read-out in assay [16]: E-selectin (Homo sapiens) (UniProt P16581)
Description: BSK_SAg_Eselectin: BioMAP Diversity Plus: SAg Assay for Eselectin Biomarker Activity (AID 2283091). The following applies: primary human HUVEC with PBMC; actives raise or lower the signal. In short, it runs like this: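 Co-culture: HUVEC + PBMC. Dose compound; 24 h. ELISA for E-selectin. Bidirectional fit vs DMSO.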

Read-out in assay [17]: Monokine induced gamma interferon (MIG), CXCL9 (gene 4283)
Put plainly: BSK_SAg_MIG: BioMAP Diversity Plus: SAg Assay for Monokine induced gamma interferon (MIG) Biomarker Activity (AID 2283092). To be noted: primary human HUVEC with PBMC; actives raise or lower the signal. In short, it runs like this:
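HUVEC plus human PBMC co-culture, chemicals dosed and MIG (CXCL9) quantified by ELISA at 24 h. Bidirectional curve fitting against DMSO as negative control and baseline, so both gain and loss of signal count as activity.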

Read-out in assay [18]: Tumor necrosis factor (Homo sapiens) (UniProt P01375)
Description: BSK_LPS_TNFa: BioMAP Diversity Plus: LPS Assay for Tumour Necrosis Factor alpha (TNFa) Biomarker Activity (AID 2283085). The following applies: primary human HUVEC with PBMC; actives raise or lower the signal. In outline: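 Human umbilical vein endothelial cells co-cultured with PBMC were exposed to test chemical and TNFa measured by ELISA 24 h after dosing. Bidirectional curve fitting was done relative to DMSO as negative control and baseline.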

In general, AC50 refers to the midpoint of the concentration-response curve, whichever way the signal moves.

E-selectin (Homo sapiens), sequence (P16581 whole entry, looked up): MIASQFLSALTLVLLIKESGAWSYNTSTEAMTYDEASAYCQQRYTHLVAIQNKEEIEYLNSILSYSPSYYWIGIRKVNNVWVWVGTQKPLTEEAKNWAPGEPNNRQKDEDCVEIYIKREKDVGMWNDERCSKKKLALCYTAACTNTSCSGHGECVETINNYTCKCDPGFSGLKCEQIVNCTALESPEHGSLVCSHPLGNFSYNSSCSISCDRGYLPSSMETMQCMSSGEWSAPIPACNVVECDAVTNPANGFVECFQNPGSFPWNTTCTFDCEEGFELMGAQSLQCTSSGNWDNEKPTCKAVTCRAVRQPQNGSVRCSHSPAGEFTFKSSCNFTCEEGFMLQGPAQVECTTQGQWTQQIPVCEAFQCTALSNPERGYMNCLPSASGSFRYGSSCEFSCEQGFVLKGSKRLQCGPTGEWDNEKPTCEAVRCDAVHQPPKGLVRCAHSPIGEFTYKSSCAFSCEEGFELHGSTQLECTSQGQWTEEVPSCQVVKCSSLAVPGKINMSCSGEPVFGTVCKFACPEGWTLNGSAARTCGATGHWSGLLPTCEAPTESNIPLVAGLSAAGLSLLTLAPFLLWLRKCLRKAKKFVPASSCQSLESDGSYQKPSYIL
Tumor necrosis factor (Homo sapiens), sequence (P01375 whole entry, looked up): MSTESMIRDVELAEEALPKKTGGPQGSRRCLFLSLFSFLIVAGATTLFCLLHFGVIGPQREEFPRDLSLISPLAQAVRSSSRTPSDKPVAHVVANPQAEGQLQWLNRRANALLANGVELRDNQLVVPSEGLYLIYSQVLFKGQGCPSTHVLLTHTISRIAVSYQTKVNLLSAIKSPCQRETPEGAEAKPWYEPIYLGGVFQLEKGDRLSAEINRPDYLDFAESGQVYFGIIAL

As to `Cc1cc(C(C)(C)c2ccc(O)c(C)c2)ccc1O`, the outcome in [1], in assay [3], in assay [5], in [6], in [8] and in [9] was inactive. The outcome in assay [12], in [13] and in assay [17] was inactive. Besides, the AC50 in [2] is 15.2 µM (active); in the assay with CD40, CD40 (gene 958) [4], 14.3 µM (active); in assay [7] it was 12.5 µM (active); in assay [10], 4.51 µM (active); in assay [11], 15.1 µM (active); with CD38, CD38 (gene 952) it was 14.7 µM (active). The AC50 with CD40, CD40 (gene 958) [14] is 15.4 µM (active); in the assay with CD69, CD69 (gene 969) it was 15.4 µM (active); in [15] it was 15.9 µM (active); in assay [16] it was 14.8 µM (active).
`c1ccc(-c2cccc(-c3ccccc3)c2)cc1`: the result in assay [1], in assay [3] and in assay [17] was inactive. In addition, the AC50 in assay [2] is 8.97 µM (active); in the assay with CD40, CD40 (gene 958) [4] it was 25.4 µM (active); in assay [5], 29.7 µM (active); in [6] it was 29.9 µM (active); in assay [7], 23.9 µM (active); in assay [8], 20 µM (active). For the same compound, the AC50 in assay [9] was 29.5 µM (active); in [10], 0.75 µM (active); in assay [11] it was 30.2 µM (active); in [12], 32.7 µM (active); in assay [13] it was 27.3 µM (active); in the assay with CD38, CD38 (gene 952), 30.5 µM (active). The AC50 with CD40, CD40 (gene 958) [14] is 29.4 µM (active); with CD69, CD69 (gene 969), 30.9 µM (active); in assay [15], 32.5 µM (active); in [16], 33.1 µM (active).
With `Oc1c(Br)cc(Br)cc1Br`, the outcome in [1], in [3], in [5], in assay [6], in assay [7] and in [8] was inactive. The outcome in [9], in assay [10], in assay [11], in [12], in assay [18] and in [13] was inactive. Further, the outcome in assay [15] and in assay [17] was inactive. The AC50 in assay [2] was 28.2 µM (active); in the assay with CD40, CD40 (gene 958) [4], 13.9 µM (active); with CD38, CD38 (gene 952) it was 30.3 µM (active); with CD40, CD40 (gene 958) [14], 20 µM (active); with CD69, CD69 (gene 969) it was 35 µM (active); in assay [16], 20 µM (active).
